PubChem BioAssay (EPA / NIEHS)
Active and inactive are the calls of the source. The calls were made as follows: active = hit-call score of the fitted dose curve at least 0.9, where 1 is the maximum; inactive = score below 0.9.

read-out: Insulin Like Growth Factor 1 (IGF1), IGF1 (gene 3479); test: LTEA_HepaRG_IGF1: Life Technologies and Expression Analysis (LTEA) Assay for Insulin Like Growth Factor 1 (IGF1) using HepaRG (AID 2283506); details: mRNA level, 48 h; actives raise or lower the signal
Method in brief: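 Cells are thawed, plated and cultured 48 h, then exposed in duplicate to chemical (highest 100 uM, half-log steps, 0.5% DMSO) for another 48 h. Total RNA is analysed by Fluidigm qRT-PCR for IGF1 expression relative to vehicle.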

outcome, inactive:
CSc1ccc(Oc2ccc(S(N)(=O)=O)cc2CN(C)C)cc1C
CCCCOC(=O)CCCCC(=O)OCCCC
Cc1cc(Cc2ccc(N)c(C)c2)ccc1N
CCCCCCC(C=O)=Cc1ccccc1
O=C1O[C@H]([C@H](O)CO)C(O)=C1O
OCC(O)CO
O=C(O)CC(O)(CC(=O)O)C(=O)O
O=Cc1ccccc1C=O
CC1(C)C(=O)NC(=O)N1CO
CCCC[C@H]1CN(CC2CCOCC2)C(=O)OC12CCN(C1(C)CCN(C(=O)c3c(C)ncnc3C)CC1)CC2
C#CC(O)C(CC)CCCC (configuration not stated)
Cc1ccc(C(C)(C)C)c(O)c1

AC50, active:
COc1ccc(C(=O)Nc2nc3ccccc3c(NCc3ccccc3)c2C#N)cc1 13.4 µM
CN(C)C(=O)NC1(c2ccccc2)CCN(CC[C@@]2(c3ccc(F)c(F)c3)CN(C(=O)c3ccccc3)CCO2)CC1 15.7 µM
Cc1cc(SC2=C(O)C[C@@](CCc3ccc(N)cc3)(C(C)C)OC2=O)c(C(C)(C)C)cc1CO 4.02 µM
CCC(C)N(C)C(=O)c1cc2ccccc2c(-c2ccccc2Cl)n1 (configuration not stated) 21.6 µM
CCCCc1nc2cccnc2n1Cc1ccc(-c2ccccc2-c2nnn[nH]2)cc1 50 µM

read-out: Intercellular Adhesion Molecule 1 (ICAM1), ICAM1 (gene 3383); test: LTEA_HepaRG_ICAM1: Life Technologies and Expression Analysis (LTEA) Assay for Intercellular Adhesion Molecule 1 (ICAM1) using HepaRG (AID 2283507); details: mRNA level, 48 h; actives raise or lower the signal
Method in brief: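 Readout is qRT-PCR mRNA level, normalized to three housekeeping genes and fitted bidirectionally against 0.5% DMSO vehicle. Human HepaRG cultures received compound for 48 h, top concentration 100 uM with half-log dilutions.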

outcome, inactive:
COC(=O)CCCC(=O)OC
O=C(O)CN(CC(=O)O)CC(=O)O
CCc1nc(N)nc(N)c1-c1ccc(Cl)cc1
CC(C)c1cccc(C(C)C)c1NC(=O)NS(=O)(=O)c1cc(C(C)(C)O)co1
Oc1ccc(O)cc1
NC=O
CC(=O)S[C@H](C(=O)N[C@H]1Cc2ccccc2[C@H]2CCC[C@@H](C(=O)O)N2C1=O)C(C)C
CC(=O)CC(c1ccccc1)c1c(O)c2ccccc2oc1=O (configuration not stated)
NCCOCCOCCN
O=C(O)c1[nH]n(-c2ccc(S(=O)(=O)O)cc2)c(=O)c1N=Nc1ccc(S(=O)(=O)O)cc1
CCCCCCCCCC[N+](C)(C)[O-]
CSc1ccc(Oc2ccc(S(N)(=O)=O)cc2CN(C)C)cc1C
CCCCOC(=O)CCCCC(=O)OCCCC
COc1ccc(C(=O)Nc2nc3ccccc3c(NCc3ccccc3)c2C#N)cc1
CN(C)C(=O)NC1(c2ccccc2)CCN(CC[C@@]2(c3ccc(F)c(F)c3)CN(C(=O)c3ccccc3)CCO2)CC1
Cc1cc(Cc2ccc(N)c(C)c2)ccc1N
Cc1cc(SC2=C(O)C[C@@](CCc3ccc(N)cc3)(C(C)C)OC2=O)c(C(C)(C)C)cc1CO
CCCCCCC(C=O)=Cc1ccccc1
O=C1O[C@H]([C@H](O)CO)C(O)=C1O
CCC(C)N(C)C(=O)c1cc2ccccc2c(-c2ccccc2Cl)n1 (configuration not stated)
OCC(O)CO
CCCCc1nc2cccnc2n1Cc1ccc(-c2ccccc2-c2nnn[nH]2)cc1
O=C(O)CC(O)(CC(=O)O)C(=O)O
O=Cc1ccccc1C=O
CC1(C)C(=O)NC(=O)N1CO
CCCC[C@H]1CN(CC2CCOCC2)C(=O)OC12CCN(C1(C)CCN(C(=O)c3c(C)ncnc3C)CC1)CC2
C#CC(O)C(CC)CCCC (configuration not stated)
Cc1ccc(C(C)(C)C)c(O)c1

AC50, active:
CCc1cc(C2=C(C(=O)O)N(c3ccccc3C(F)(F)F)S(=O)(=O)c3ccccc32)cc2c1OCO2 50 µM
CN(C)CCCN1c2ccccc2Sc2ccc(Cl)cc21 77.7 µM
